Sampled rows, rich in hits. Any-hit rate of the full collection: about 19%.
Pf growth 48h: Primary qHTS for delayed death inhibitors of the malarial parasite plastid, 48 hour incubation; P. falciparum luciferase growth in erythrocytes, 48 h; Potency, µM (titrated, usually from 28.7 µM), for inactives: at the highest dose activity change, negative = inhibition, actives largely listed as inhibitors; hit rate 5.9% among 310,000; AID 504832, 2011; further: potency means the concentration at half of the fitted maximal effect; on the % scale 0 is the no-effect control and ±100 the full control effect
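Luminescence readout; reporter = integrated firefly luciferase in P. falciparum. RBC culture at 2% hematocrit, 0.1% parasitemia final, 37 C/5% CO2; decreased signal taken as growth inhibition.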
CHX counter: Cycloheximide Counterscreen for Small Molecule Inhibitors of Shiga Toxin. cell reporter, cycloheximide protein synthesis inhibition counterscreen. max response, %. hit rate 12% among 300,000; in the data active means max response mostly above about 13%, no sharp cut-off; inactive means mostly below about 14%; further: read at 38.3 µM for the half of the compounds with a filed dose; 0% is about no effect
AMA1 RON2 block: qHTS for Inhibitors of AMA1-RON; Towards Development of Antimalarial Drug Lead: Primary Screen; AlphaScreen AMA1-biotinylated RON2 peptide binding; hit rate 0.2% among 360,000; Potency, µM (top dose mostly 58.2 µM), for the others: top-dose activity change, negative = inhibition, hits mostly inhibitors; Plasmodium falciparum AMA1 (3D7) - RON2 peptide interaction; AID 720542, 2013;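 further: potency means the concentration at half of the fitted maximal effect; 0% = vehicle wells and -100% = peptide control; nearly all actives have a fitted effect of over 45% in size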
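AMA1 (3D7) with his tag at 25 nM final met compounds first, then biotinylated RON2 peptide at 25 nM; detection used donor plus acceptor beads, 10 µg/mL apiece, read by AlphaScreen after 30 min at room temperature.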
Pf growth 96h: Primary qHTS for delayed death inhibitors of the malarial parasite plastid, 96 hour incubation; P. falciparum luciferase reporter growth, 96 h; Potency, µM (top dose mostly 28.7 µM), for the others: top-dose activity change, negative = inhibition, actives largely listed as inhibitors; hit rate 6.9% among 320,000; further: potency means the concentration at half of the fitted maximal effect; on the % scale 0 is the no-effect control and ±100 the full control effect
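Readout is luminescence from an integrated firefly luciferase in P. falciparum. Red cells, 2% hematocrit and 0.05% parasitemia final, were cultured with compound through two parasite generations (96 hours) at 37 C, 5% CO2.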
SARS PLpro yeast: qHTS of Yeast-based Assay for SARS-CoV PLP. AID 485353, 2010. S. cerevisiae expressing SARS-CoV PLpro, growth rescue. Potency, µM (doses to about 32.9 µM), inactives show top-dose activity, positive = growth rescue, usual class: activators. hit rate 0.19% among 330,000; calls by dose curve; further: potency means the concentration at half of the fitted maximal effect; 0% is about no effect; nearly all actives have a fitted effect of over 55% in size
Shiga inhibitor: A qHTS for Small Molecule Inhibitors of Shiga Toxin; Vero cells, Shiga toxin protein synthesis inhibition reporter; inhibition, % at 38.7 µM; hit rate 9.2% among 290,000; in the data active means inhibition mostly above about 28%, no sharp cut-off; inactive means mostly below about 43%; further: 0% is about no effect
* hit, by the source's call; u = inconclusive; x = no result given; [ ] = another dose, or the depositor's remark. Unless noted, the call rests on the fitted dose curve; in most records, active means well fitted curve in the direction sought with a large enough effect; inconclusive means small, poorly fitted or top-dose-only effect, or another doubt; inactive means no such curve, though single readings can be large; an effect the other way counts as inactive or inconclusive.

SMILES | Pf growth 48h | CHX counter | AMA1 RON2 block | Pf growth 96h | SARS PLpro yeast | Shiga inhibitor
CC(=O)c1c(C)[nH]c(C(=O)OCc2ccc(Br)cc2)c1C | 34% | 45* | 8% | 46% | -9% | 69*
Cc1c(C(=O)NC2CCCCC2)oc2ccc(F)cc12 | 50% | 51* | 2% | 84% | -4% | 114*
CCC1CSC(Nc2ccc(C(=O)/C=C/c3ccc(Oc4ccccc4)cc3)cc2)=N1 (stereo not drawn) | 10µM* | 47* | -14% | 6.6µM* | -23% | 30*
Cc1ccc2nc(SCC(=O)Nc3ncccn3)[nH]c2c1 | 17% | 4 | 27% | 38% | 0% | 57
COc1cc(/C=N/Nc2nc3ccccc3[nH]2)cc(OC)c1O | 1.7µM* | 18* | 24%[11.6 µM] | 0.93µM* | -37% | 73
CCOC(=O)c1cccc(C2=CC(=O)C[C@H](c3ccc(OC)c(OC)c3)C2)c1 | 10µM* | x | -16% | u | -5% | x
Cc1ccc(S(=O)(=O)N(C)c2ccc(OC(C)C(=O)N3CCCC3)cc2)cc1C (stereo not drawn) | 12µM* | x | -1% | u | x | x
CCc1cccc2c(C(=O)CN3C(=O)NC4(CCc5ccccc54)C3=O)c[nH]c12 (stereo not drawn) | u | x | -4% | u | 0% | x
CCCCNC(=O)C1(C)CCCCN1Cc1ccc2ccccc2c1 (stereo not drawn) | x | x | 3% | x | x | x
Cc1ncsc1C(=O)Nc1nc2c(s1)CCCC2 | x | 62* | 5% | 10% | -7% | 106*
Cc1ccc(S(=O)(=O)NCCN=Cc2ccc(N(C)C)cc2)cc1 | 3% | 1 | 11% | 7.4µM* | -9% | -6
CNC1=CN=C(c2ccccc2)c2cc(Cl)ccc2N1 | x | -1 | x | x | x | -13
O=C(Nc1ccc(Cl)cc1)Nc1ccccc1Sc1ncc([N+](=O)[O-])s1 | 2.6µM* | 34* | 72% | 40% | -10% | 63*
O=S1(=O)CCOC[C@H](Cc2ccccc2)N1Cc1ccccc1F | x | x | 3% | x | x | x
O=C(CCc1nnc(C2CCCCC2)o1)N1CCN(C2CCCCC2)CC1 | 26% | -2 | 16% | -15% | 1% | -5
O=C(Nc1ccc(-c2nnn(CC(=O)N3CCN(C(=O)c4ccco4)CC3)n2)cc1)c1ccccc1F | 26% | 51* | x | 379% | 0% | 84*
O=C(Nc1ccccc1F)c1ccn[nH]1 | 98% | 22* | -3% | 51% | -11% | 47*
CCC(=O)N1CCN(c2ccccc2NC(=O)Cc2ccccc2)CC1 | 10µM* | 14 | 38% | -2% | 1% | 42
COc1cccc(N=C2SC(CC(=O)Nc3ccccc3)C(=O)N2Cc2ccccn2)c1 (stereo not drawn) | u | 19 | 0% | u | -3% | 29
O=C(CC12CC3CC(CC(C3)C1)C2)NCC(=O)N1CCc2ccccc2C1 | x | -2 | -12% | u | 9% | 10
CC1CCc2nc(NC(=O)c3ccco3)sc2C1 (stereo not drawn) | 37% | 3 | 9% | -2% | -8% | -24
CNC(=O)c1ccsc1NC(=O)c1ccc2c(c1)CCCC2 | 133% | 23* | 2% | 163% | -68% | 35
CCOc1ccc(N(CC(=O)Nc2cc(C)ccc2C)S(=O)(=O)c2c(C)[nH]c(=O)[nH]c2=O)cc1 | -29% | 6 | 2% | 3% | 3% | 5
CN(C)c1ccc(CN(C(=O)C2COc3ccccc3O2)C2CCS(=O)(=O)C2)cc1 (stereo not drawn) | u | 4 | -4% | 5.2µM* | 4% | -5
CCCOC(=O)c1ccc(NC(=O)c2ccccc2[N+](=O)[O-])cc1 | 39% | 38* | 5% | u | -1% | 91*
SMILES | Pf growth 48h | CHX counter | AMA1 RON2 block | Pf growth 96h | SARS PLpro yeast | Shiga inhibitor
Cc1ccc(Nc2nc(N)nc(CSc3nccn3C)n2)cc1 | 133% | 52* | -19% | x | 2% | 69*
COc1ccc(Nc2nnc(Cc3ccc(Cl)cc3)c(=O)[nH]2)c(OC)c1 | -21% | 3 | 5% | 94% | 3% | -5
Cc1ccc(C(=O)C[n+]2cccc3ccccc32)cc1 | 13µM* | 0 | -5% | 4.1µM* | 2% | 8
Oc1[nH]c2ccccc2c1C=Nc1ccc2c(c1)OCCO2 | 21% | 32* | -6% | -1% | -12% | 53
O=C(Nc1ccc(C(=O)N2CCCCC2)cc1)c1cccs1 | 42% | 19* | -1% | 30% | -4% | 68*
Cc1cc(OCC(=O)Nc2ccc3c(c2)OCCO3)ccc1Cl | 3% | 39* | 10% | 8.3µM* | -33% | 107*
C#CCOc1ccccc1C(N)=O | 10% | 0 | -1% | 27% | 0% | 15
COc1ccc(NC(=O)N2C[C@H]3CON(C)[C@H]3C[C@H]2c2ccc(N3CCCCC3)cc2)cc1 | x | x | -7% | x | x | x
CC(=O)n1cc(/C=N/NC(=O)c2ccccc2Cl)c2ccccc21 | x | 1 | -4% | u | -1% | 8
O=C1NC[C@H](Cc2ccccc2)N(C[C@@H]2CCCN2C[C@H](Cc2ccc(O)cc2)N2C[C@H](Cc3ccc(O)cc3)N(CCc3ccccc3)C(=O)C2=O)C1=O | x | x | -7% | x | x | x
O=c1[nH]c(COc2ccc(Br)cc2Cl)nc2ccccc12 | 31% | 37* | 10% | -18% | 2% | 104*
COc1cccc(NC(=O)CN(C)S(=O)(=O)c2ccc3c(c2)CCC(=O)N3)c1 | 17% | -2 | -4% | 7.4µM* | 1% | 1
O=C1C(Cl)=C(NC2CCCCC2)C(=O)N1c1ccc(Cl)cc1 | u | 25* | 36% | 9.3µM* | -4% | 53*
N#C/C(=C\c1ccco1)Sc1nc2ccccc2s1 | 25% | 69* | -25% | 14% | -10% | 39*
Cc1ccccc1NC(=O)c1cnc(Nc2nc3ccccc3s2)nc1C | 33% | 1 | x | 83% | 6% | -6
COc1ccc(CCNC(=O)c2nonc2N)cc1 | 93% | 21* | 5% | 151% | -2% | 46*
COc1cccc(N2CCN(c3ncccn3)CC2)c1 | 98% | 60* | -4% | x | 11% | 45*
O=C(NC1CCCC1)C1c2ccccc2OCC(=O)N1C1CC1 (stereo not drawn) | x | x | -6% | x | x | x
NC(=O)CSc1nnc(-c2cc(-c3ccc(Cl)cc3)nc3ccccc23)o1 | 38% | -3 | 16% | -32%[5.75 µM] | 0% | -9
O=C(NCc1ccco1)c1ccc(COc2ccccc2Cl)cc1 | u | 16 | -1% | u | -16% | 35
CC(=O)Nc1ccc(NC(=O)CSc2nnc(-c3cccs3)n2C)cc1 | 7% | -4 | -7% | 13% | 2% | -11

Screening results deposited in PubChem by National Center for Advancing Translational Sciences (NCATS).
